{
  "source": "paper PMC3795721",
  "about": "“Screening for Protein-DNA Interactions by Automatable DNA-Protein Interaction ELISA”",
  "data": [
    {"target": "AT4G31550 (Arabidopsis thaliana, UniProt Q9SV15 228-325)", "sequence (Q9SV15 228-325)": "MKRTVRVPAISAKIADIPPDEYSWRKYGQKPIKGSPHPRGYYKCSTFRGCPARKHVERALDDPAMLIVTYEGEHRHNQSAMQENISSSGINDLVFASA", "assay": "DPI-ELISA; DPI-ELISA, streptavidin 384-well plate, 1-2 pmol biotinylated dsDNA per well, crude native E. coli extract, anti-His detection; buffer as in Brand et al. [46],; high values mean tight binding", "conditions": "tags: C-terminal His (pET-DEST42); label: 5' biotin on forward strand; dsDNA, one strand shown", "units": {"binding signal": "absorbance"}, "values": [
      {"sequence": "AAAAAAGACACTCTAATTCCGTAGGCAAAA", "binding signal": "0.405 ± 0.0495"},
      {"sequence": "AAAAAAGTCCCGCGCTAAGCTTTAAAAAAA", "binding signal": "0.615 ± 0.106"},
      {"sequence": "AAAAAAGTTCGTGCTTAACCCAGTTTAAAA", "binding signal": "0.69 ± 0.099"},
      {"sequence": "AAAAAAACCGCGTCGCGGCCCGGGAAAA", "binding signal": "0.5 ± 0.113"},
      {"sequence": "AAAAAAGTGCACGACCCATTTATATAAAAA", "binding signal": "0.5 ± 0.099"},
      {"sequence": "AAAAAAAGTTCGCGGATTTCGGCCATAAAA", "binding signal": "0.685 ± 0.148"},
      {"sequence": "AAAAAAACCCGGCCGCCATGGTAGTAAAAA", "binding signal": "0.7 ± 0.212"},
      {"sequence": "AAAAAAATCAGCCTGACTCTGGGCGTAAAA", "binding signal": "0.71 ± 0.141"},
      {"sequence": "AAAAAAAGTTACCAGTACGCGTCGGGAAAA", "binding signal": "0.64 ± 0.141"},
      {"sequence": "AAAAAAGGTCCAGTCCACGTCATCAGAAAA", "binding signal": "1.84 ± 0.431"},
      {"sequence": "AAAAAAGTTCGGGGCTTGGTTTGGAAAAAA", "binding signal": "0.765 ± 0.205"},
      {"sequence": "AAAAAATATTCGCCGGTAGCCACGCTAAAA", "binding signal": "0.565 ± 0.12"},
      {"sequence": "AAAAAAAAGAGCCTGGGGGTTCGCATAAAA", "binding signal": "0.655 ± 0.0636"},
      {"sequence": "AAAAAAATTCATGCTATTTAACCTTAAAAA", "binding signal": "0.745 ± 0.0919"}
    ]}
  ]
}
